Source: PubChem BioAssay (NCATS)
Records with an inconclusive call do not appear. Calls of active or inactive are those of the source. The call rests on the fitted dose curve; in most records, active means well fitted curve in the direction sought with a large enough effect; inconclusive means small, poorly fitted or top-dose-only effect, or another doubt; inactive means no such curve, though single readings can be large; an effect the other way counts as inactive or inconclusive.

Columns and labels:
[1] = target: Calcium and integrin-binding protein 1 (Homo sapiens) (UniProt Q99828); assay: Primary qHTS for Identification of Calcium Integrin Binding Protein 1 (CIB1) Competitor (AID 1508620);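 further: GST tagged CIB1 binding a fluorescein labelled alphaIIb integrin peptide tracer; top concentration of the series differs between compounds; on the % scale 0 is the no-effect control and ±100 the full control effect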
Sequence of Calcium and integrin-binding protein 1 (Homo sapiens) (Q99828 whole entry, looked up): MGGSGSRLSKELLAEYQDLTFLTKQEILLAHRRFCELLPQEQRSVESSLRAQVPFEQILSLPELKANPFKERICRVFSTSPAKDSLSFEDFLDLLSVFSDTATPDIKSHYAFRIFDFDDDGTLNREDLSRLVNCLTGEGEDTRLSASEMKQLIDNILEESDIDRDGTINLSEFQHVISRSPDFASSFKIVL
Method in brief: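 Fluorescence polarization competition: GST-tagged CIB1 (1 uM final) preincubated with compound 15 min at room temperature, then FITC-labelled alphaIIb peptide (100 nM final) added. After 15 min at room temperature, polarization read at Ex 480/Em 540.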

[2] = Primary qHTS for inhibitors of nuclear receptor binding SET domain protein 2 (NSD2) in an isogenic RCH-ACV NSD2 p.E1099K mutant (9B) (AID 1645876); further: nearly all actives have a fitted effect of over 70% in size; further: potency means the concentration at half of the fitted maximal effect
[3] = target: Phospholipid hydroperoxide glutathione peroxidase GPX4 (Homo sapiens) (UniProt P36969); assay: Primary qHTS Assay for Inhibitors of Recombinant Selenoprotein Glutathione Peroxidase 4 (GPX4) (AID 1845192); further: on the % scale 0 is the no-effect control and ±100 the full control effect; nearly all actives have a fitted effect of over 65% in size
Sequence of Phospholipid hydroperoxide glutathione peroxidase GPX4 (Homo sapiens) (P36969 whole entry, looked up): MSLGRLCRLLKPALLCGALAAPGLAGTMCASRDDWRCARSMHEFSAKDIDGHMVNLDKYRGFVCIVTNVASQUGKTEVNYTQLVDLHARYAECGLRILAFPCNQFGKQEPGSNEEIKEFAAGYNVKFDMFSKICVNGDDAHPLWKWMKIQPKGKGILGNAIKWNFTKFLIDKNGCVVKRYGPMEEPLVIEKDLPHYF
Method in brief: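 GR-coupled assay: recombinant GPX4 preincubated 30 min with compound at room temperature; final 200 nM GPX4, 1 mM GSH, 0.5 mM cumene hydroperoxide, 0.5 mM NADPH, 100 nM GR, 0.01% BSA, pH 7.5 Tris. NADPH fluorescence (340/450 nm) read at 0 and 15 min.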

[4] = target: Luciferin 4-monooxygenase (Photinus pyralis) (UniProt P08659); assay: Primary firefly luciferase (FLuc) qHTS assay for identification of artifact compounds. (AID 1845220); details: outcome: dose series up to 54.1 µM unless noted; further: nearly all actives have a fitted effect of over 60% in size
Method in brief: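 Titrated compounds were incubated 15 min at RT, protected from light, with luciferin and ATP at 10 uM; reaction started with 10 nM FLuc, luminescence imaged at 5 min, and concentration-response fitted by Hill equation.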

[5] = Primary fluorescence-based thiol-reactive (MSTI) qHTS assay for identification of artifact compounds. (AID 1845221); further: nearly all actives have a fitted effect of over 65% in size; further: potency means the concentration at half of the fitted maximal effect
Method in brief: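 Curve-fitted percent inhibition (4-parameter Hill) derived from fluorescence, Ex 525/Em 598 nm, scaled with Acetyl-MSTI and MSTI; 1 h incubation at room temperature.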

[6] = tested on: Nanoluciferase (engineered Oplophorus gracilirostris luciferase); assay: Primary Nanoluciferase (NLuc) qHTS assay for identification of artifact compounds. (AID 1845222);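 further: NLuc secreted into diluted conditioned medium of S16 cells; 0% = DMSO and -100% = no enzyme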
Method in brief: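 qHTS format, against NLuc in S16 cell-conditioned medium. Nano-Glo substrate 1:100 was added after 15 min at room temperature. Luminescence was taken after a further 5 min.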

[7] = Primary redox qHTS assay for identification of artifact compounds. (AID 1845223);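 further: 0% = DMSO and 100% = reference compound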
Method in brief: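 Amplex Red (25 uM) and HRP (250 mU/mL) in HBSS, with compounds for 15 min, then 250 uM DTT for 30 min, room temperature, dark. Fluorescence 525/598 nm read; normalized to DMSO and 10 uM DA3003; Hill fit.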

CRL-7250 = normal cell line; assay: Cytotoxic Profiling of Annotated Libraries Using Quantitative High-Throughput Screening (AID 1296008); details: Five cell lines viability, CellTiter-Glo ATP luminescence, 48-72 h; max response: stronger effect = lower value; further: nearly all actives have a fitted effect of over 60% in size; further: potency means the concentration at half of the fitted maximal effect; on max response: on the % scale 0 is the no-effect control and ±100 the full control effect
Method in brief: (§1)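 Cells exposed to compounds for 48 or 72 hr at 37 degrees Celsius. Viability read as ATP-coupled luminescence with CellTiter-Glo after 10 min at room temperature.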

HEK293 = assay: as above; details: Five cell lines viability, CellTiter-Glo ATP luminescence, 48-72 h; max response: stronger effect = lower value
Method in brief: as §1

NIH3T3 = assay: as above; details: Five cell lines viability, CellTiter-Glo ATP luminescence, 48-72 h; max response: stronger effect = lower value
Method in brief: as §1

C33A = assay: Primary qHTS to identify gynecologic anti-cancer compounds using libraries of approved drugs and bioactive compounds (AID 1345084); details: Gynecologic cancer cell panel viability, ATPlite luminescence, 48 h; series mostly up to 57.5 µM; further: nearly all actives have a fitted effect of over 55% in size; further: potency means the concentration at half of the fitted maximal effect
Method in brief: (§2)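 Cytotoxicity screen measuring ATP content by luciferase luminescence. Each compound is applied at five concentrations for 48 h at 37 C with 5% CO2.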

CAOV3 = assay: as above; details: Gynecologic cancer cell panel viability, ATPlite luminescence, 48 h; series mostly up to 57.5 µM
Method in brief: as §2

CASKI = assay: as above; details: Gynecologic cancer cell panel viability, ATPlite luminescence, 48 h; series mostly up to 57.5 µM
Method in brief: as §2

Es-2 = assay: as above; details: Gynecologic cancer cell panel viability, ATPlite luminescence, 48 h; series mostly up to 57.5 µM
Method in brief: as §2

Hek293T = assay: as above; details: Gynecologic cancer cell panel viability, ATPlite luminescence, 48 h, control line for the selectivity index; series mostly up to 57.5 µM
Method in brief: as §2

JEG-3 = assay: as above; details: Gynecologic cancer cell panel viability, ATPlite luminescence, 48 h; series mostly up to 57.5 µM
Method in brief: as §2

OV90 = assay: as above; details: Gynecologic cancer cell panel viability, ATPlite luminescence, 48 h; series mostly up to 57.5 µM
Method in brief: as §2

PA-1 = assay: as above; details: Gynecologic cancer cell panel viability, ATPlite luminescence, 48 h; series mostly up to 57.5 µM
Method in brief: as §2

Tov-21-G = assay: as above; details: Gynecologic cancer cell panel viability, ATPlite luminescence, 48 h; series mostly up to 57.5 µM
Method in brief: as §2

Tov112D = assay: as above; details: Gynecologic cancer cell panel viability, ATPlite luminescence, 48 h; series mostly up to 57.5 µM
Method in brief: as §2

C[C@]12CC[C@H](O)C[C@@H]1CC[C@@H]1[C@@H]2CC[C@]2(C)C(=O)CC[C@@H]12
inactive: Potency [1] | Potency [2] | Potency [3] | outcome [4] | Potency [5] | Potency [6] | Potency [7] | max response (CRL-7250) -5.26% | max response (HEK293) -15.1% | max response (NIH3T3) -0.109% | Potency (C33A) | Potency (CAOV3) | Potency (CASKI) | Potency (Es-2) | Potency (Hek293T) | Potency (JEG-3) | Potency (OV90) | Potency (PA-1) | Potency (Tov-21-G) | Potency (Tov112D)

CC1=CC2OC3CC(O)[C@](C)([C@@]2(C)C(O)C1=O)[C@]31CO1 (stereo not given in full)
active: Potency [2] 5.15 µM | Potency (CRL-7250) 5.8 µM | Potency (HEK293) 5.17 µM | Potency (NIH3T3) 4.11 µM | Potency (Es-2) 8.91 µM | Potency (Hek293T) 3.16 µM | Potency (PA-1) 3.16 µM
inactive: Potency [1] | Potency [3] | outcome [4] | Potency [5] | Potency [6] | Potency [7] | Potency (CAOV3) | Potency (JEG-3)

Fc1cc(F)c2c(c1)C1C=CCC1C(c1cccnc1)N2 (stereo not given)
active: Potency [2] 8.17 µM | Potency (CRL-7250) 5.8 µM | Potency (HEK293) 23.1 µM | Potency (C33A) 22.4 µM | Potency (PA-1) 17.8 µM
inactive: Potency [1] | Potency [3] | outcome [4] | Potency [7]

CCOc1ccc(Oc2ccc(OCc3cc(F)ccc3F)cc2)c(N)c1
active: Potency [5] 8.44 µM
inactive: Potency [1] | Potency [3] | outcome [4] | Potency [6] | Potency [7] | outcome (CRL-7250) | max response (NIH3T3) -0.81% | Potency (C33A) | Potency (CAOV3) | Potency (CASKI) | Potency (Es-2) | Potency (Hek293T) | Potency (JEG-3) | Potency (OV90) | Potency (PA-1) | Potency (Tov-21-G) | Potency (Tov112D)

CC1=CC(=O)[C@@H](O)[C@@]2(C)C1C[C@H]1OC(=O)[C@H](O)[C@@]3(O)[C@@H](C)[C@@H](O)[C@H](O)C2[C@@]13C (stereo not given in full)
inactive: Potency [3] | outcome [4] | Potency [5] | Potency [6] | Potency [7] | Potency (CASKI) | Potency (JEG-3)
active: Potency [2] 1.27 µM | Potency (CRL-7250) 2.86 µM | Potency (HEK293) 2.02 µM | Potency (Tov-21-G) 11.2 µM

CN(C(=O)C(c1ccccc1)c1ccccc1)[C@H](CN1CC[C@H](O)C1)c1ccccc1
inactive: Potency [1] | outcome [4] | Potency [5] | Potency [6] | Potency [7] | outcome (CRL-7250) | max response (NIH3T3) 3.64% | Potency (C33A) | Potency (CAOV3) | Potency (CASKI) | Potency (Es-2) | Potency (Hek293T) | Potency (JEG-3) | Potency (OV90) | Potency (PA-1) | Potency (Tov-21-G) | Potency (Tov112D)
